Results: ChEMBL document CHEMBL3988442, “University of Dundee, Small-Polar-MMV Screening Library” (2021)
In all, about 69,000 compounds went through this assay and about 1,000 (1.4%) showed an effect of 50% or more. Only a selection was taken, and strong results are over-represented in it overall.

Test system: Leishmania donovani
Test: Leishmania intramacrophage assay
Assay type: functional, organism-based
Parameters: scale not given: in the data most compounds retested in dose-response had high values

COc1ccc(C2CC(=O)Oc3cc(C)[nH]c(=O)c32)cc1 (stereo not drawn)
Percent Effect (30 µM, 30.03 µM): -4.044%

Cc1nnc(C2Cc3ccccc3CN2Cc2nc(C(C)C)no2)o1 (stereo not drawn)
Percent Effect (30 µM): -13.45%

CC(C)N1C(=O)CC(NC(=O)c2cc(Cl)sc2Cl)C1=O (stereo not drawn)
Percent Effect (30.3 µM, […]): 8.109%

O=C(NCc1cccnc1)[C@@H]1C[C@H]2[C@H](CCN2c2ncccn2)O1.O=C(O)C(F)(F)F.O=C(O)C(F)(F)F
Percent Effect (30.3 µM, […]): 4.628%

COCC(NC(=O)NCc1cccc(C#N)c1)c1ccco1 (stereo not drawn)
Percent Effect (30.3 µM, […]): 13.13%

Cc1noc(CN2CCN(CCO)CC2)n1
Percent Effect (30.3 µM, […]): 9.212%

Cc1nc(CN2CCN(c3cncc(Cl)n3)CC2)no1
Percent Effect (30.3 µM, […]): -1.637%

Cc1noc(CN2CCN(c3cncc(Cl)n3)CC2)n1
Percent Effect (30.3 µM, […]): 51.54%

Cc1nc2cc(C(=O)N3CCCC(n4cncn4)C3)ccc2n1C (stereo not drawn)
Percent Effect (30 µM, 30.03 µM): 12.85%

Fc1cccnc1N1CCCC(c2nccs2)C1 (stereo not drawn)
Percent Effect (30.3 µM, […]): 14.11%

OCc1ccccc1CNCC1CNc2ccnn2C1 (stereo not drawn)
Percent Effect (30.3 µM, […]): 22.72%

Cc1cc2n(n1)CC(CNC1CCN(Cc3ccccc3C)CC1)CN2 (stereo not drawn)
Percent Effect (30 µM, 30.03 µM): 54.12%

Cc1cccc(CN2CCC(NCC3CNc4cc(C)nn4C3)CC2)c1 (stereo not drawn)
Percent Effect (30.3 µM, […]): 50.3%

Cc1cc2n(n1)CC(CNC1CCN(c3ccccn3)CC1)CN2 (stereo not drawn)
Percent Effect (30.3 µM, […]): -5.394%

Cc1cc2n(n1)CC(CNC1CCN(Cc3ccncc3)CC1)CN2 (stereo not drawn)
Percent Effect (30.3 µM, […]): 2.182%

Cc1cc2n(n1)CC(CNC1CCN(CCc3ccccc3)CC1)CN2 (stereo not drawn)
Percent Effect (30.3 µM, […]): 15.82%

Cc1cc2n(n1)CC(CNC1CCN(Cc3ccccn3)CC1)CN2 (stereo not drawn)
Percent Effect (30.3 µM, […]): 17.09%

c1ccc(Cn2cccn2)c(CNCC2CNc3ccnn3C2)c1 (stereo not drawn)
Percent Effect (30 µM, 30.03 µM): 46.43%

Cc1ccccc1CN1CCC(NCC2CNc3ccnn3C2)CC1 (stereo not drawn)
Percent Effect (30 µM, 30.03 µM): 58.34%

O=C(c1cscn1)N1CCc2ncnc(-c3ccncc3)c2CC1
Percent Effect (30.3 µM, […]): 15.49%

Cc1ncc2c(c1CNC(=O)C1(c3ccc(F)cc3)CC1)CCNC2
Percent Effect (30.3 µM, […]): 8.933%

Oc1cc(CN2CCC(O)(Cn3ccnc3)CC2)nc2ccc(F)cc12
Percent Effect (30.3 µM, […]): 12.45%

Cc1nc(CN2CCCC(N(C)Cc3c(C)noc3C)C2)no1 (stereo not drawn)
Percent Effect (30 µM, 30.03 µM): 36.91%

COc1ccc(C(=O)N2CCCCC2c2nc(C)cs2)nn1 (stereo not drawn)
Percent Effect (30 µM, 30.03 µM): 9.548%

O=C(C1CNCCO1)N1CCC(c2cc(N3CCCC3)ncn2)CC1 (stereo not drawn)
Percent Effect (30.3 µM, […]): -9.261%

O=C(C1CNCCO1)N1CCCC(c2ccccc2)(c2ccccc2)C1 (stereo not drawn)
Percent Effect (30.3 µM, […]): 80.57%

CCn1c(CC2CCN(C(=O)C3CNCCO3)CC2)nn(C)c1=O (stereo not drawn)
Percent Effect (30.3 µM, […]): -9.405%

Cc1cccc(CN2CC[C@H]3O[C@H](C(=O)Nc4cnccn4)CC[C@H]32)n1.O=C(O)C(F)(F)F.O=C(O)C(F)(F)F
Percent Effect (30.3 µM, […]): 32.33%

O=C(NCc1cccnc1)[C@@H]1CC[C@@H]2[C@@H](CCN2c2ncccn2)O1.O=C(O)C(F)(F)F.O=C(O)C(F)(F)F
Percent Effect (30.3 µM, […]): 42.67%

O=C(NCc1cccnc1)[C@H]1CC[C@@H]2[C@@H](CCN2c2ncccn2)O1.O=C(O)C(F)(F)F.O=C(O)C(F)(F)F
Percent Effect (30.3 µM, […]): 6.718%

Cc1csc(CN2CC[C@H]3O[C@H](C(=O)Nc4cccnc4)CC[C@H]32)n1.O=C(O)C(F)(F)F.O=C(O)C(F)(F)F
Percent Effect (30.3 µM, […]): 50.68%

O=C(Nc1cnccn1)[C@@H]1CC[C@@H]2[C@@H](CCN2Cc2nccs2)O1.O=C(O)C(F)(F)F
Percent Effect (30.3 µM, […]): -8.357%

O=C(NCc1cccnc1)[C@@H]1CC[C@@H]2[C@@H](CCN2c2ncc(F)cn2)O1.O=C(O)C(F)(F)F.O=C(O)C(F)(F)F
Percent Effect (30.3 µM, […]): 56.7%
